Source: PubChem BioAssay (National Center for Advancing Translational Sciences (NCATS))
Hits are enriched below; roughly 21% of the tested compounds scored in any of these assays.
Sm TGR inh: blocks Schistosoma mansoni thioredoxin glutathione reductase; purified TGR, DTNB reduction, TNB absorbance 405 nm; Potency, µM (doses to about 114 µM), inactives show top-dose activity change, negative = inhibition, usual class: inhibitors; 3% of 360,000 active; also: potency is read from the fitted curve at half-maximal effect; % is scaled to controls: 0 for no effect and ±100 for the full control effect; nearly all actives have a fitted effect of over 60% in size
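TGR 20 nM + NADPH 100 uM (dispensed conc.), cpd preinc 15 min RT; start with NADPH (500 uM addition) then DTNB (15 mM addition). Kinetic TNB absorbance, 405 nm filter. Four-parameter Hill fit across titration.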
Pf growth 48h: P. falciparum growth inhibition at 48 hours (one generation); P. falciparum luciferase growth in erythrocytes, 48 h; 5.9% of 310,000 active; Potency, µM (highest dose often 28.7 µM), inactives show at the top dose activity change, negative = inhibition, usual class: inhibitors; also: potency is read from the fitted curve at half-maximal effect; % is scaled to controls: 0 for no effect and ±100 for the full control effect
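Firefly luciferase activity from engineered P. falciparum reports growth; inhibitors lower the luminescent signal. Cultures contained 2% hematocrit erythrocytes at 0.1% final parasitemia.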
Shiga toxin inh: blocks Shiga toxin action in Vero cells; inhibition, % at 38.7 µM; 9.2% of 290,000 active; AID 2315; Vero cells, Shiga toxin protein synthesis inhibition reporter; in the data active = inhibition mostly above about 28%, no sharp cut-off; inactive = mostly below about 43%; also: 0% is about no effect
Cycloheximide cs: counter-screen hit for Shiga toxin inhibitors, cycloheximide; cell reporter, cycloheximide protein synthesis inhibition counterscreen; max response, %; 12% of 300,000 active; in the data active = max response mostly above about 13%, no sharp cut-off; inactive = mostly below about 14%; also: read at 38.3 µM for the half of the compounds with a filed dose; 0% is about no effect
NS1 inh: blocks influenza NS1 protein function | 0.4% of 270,000 active | Potency, µM (top dose mostly 46.1 µM), inactives show top-dose activity, positive = more growth; calls by dose curve; also: potency is read from the fitted curve at half-maximal effect; actives are rising curves; nearly all actives have a fitted effect of over 50% in size
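OD600 was taken as the measure of yeast growth restored by compound in an NS1-expressing S. cerevisiae strain. Cells had been washed out of glucose medium and diluted 1:100 into galactose -URA medium, pH 6.0.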
Pf growth 96h: inhibits malaria parasite growth, 96 h. P. falciparum luciferase reporter growth, 96 h. Potency, µM (titrated, usually from 28.7 µM), for inactives: top-dose activity change, negative = inhibition, most hits filed as inhibitors. 6.9% of 320,000 active. AID 504834; also: potency is read from the fitted curve at half-maximal effect; % is scaled to controls: 0 for no effect and ±100 for the full control effect
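Infected RBCs, 2% Hct / 0.05% parasitemia final; luciferase-reporter P. falciparum; cpd 96 h, 37 C, 5% CO2; luciferase detection reagent; luminescence.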
Numbers without * were called inactive; i = inactive; ? = inconclusive; nt = not tested or not shown; [ ] = another dose, or the depositor's remark. Unless noted, calls follow the shape of the dose curve; as a rule, active = well fitted curve in the direction sought with a large enough effect; inconclusive = small, poorly fitted or top-dose-only effect, or another doubt; inactive = no such curve, though single readings can be large; an effect the other way counts as inactive or inconclusive.

SMILES	Sm TGR inh	Pf growth 48h	Shiga toxin inh	Cycloheximide cs	NS1 inh	Pf growth 96h
O=C(O)[C@H]1CCCC[C@@H]1c1c2ccc(=O)c(O)c-2oc2c(O)c(O)ccc12	nt	nt	nt	nt	-5%	nt
Clc1ccc(-c2nc3cc(CN4CCCCC4)ccc3o2)cc1	2%	19%	54*	36*	-1%	10%
COc1ccc(NS(=O)(=O)c2ccc3c(c2)N(C(C)=O)CC(C)S3)c(OC)c1 (centres undefined)	-9%	5%	-4	6	-7%	?
Cn1c(SCC(=O)N2c3ccccc3CCc3ccccc32)nnc1-c1ccc(O)cc1	9%	12µM*	36	3	0%	-15%
CC1=C([N+](=O)[O-])C(c2ccccc2)C2=C(N1)c1ccccc1C2=O (centres undefined)	14µM*	nt	-13	-1	4%	2.9µM*
O=C(N/C=C/c1ccccc1)Nc1ccc(Cl)cc1	0%	98%	198*	74*	-47%	88%
Cc1sc(NC(=O)/C=C/c2ccc3c(c2)OCO3)nc1-c1ccccc1	-7%	-12%	11	-1	?	28%
COc1cn(CC(=O)Nc2cc(C)cc(C)c2)c(CN2CCCCC2)cc1=O	0%	nt	nt	nt	nt	nt
CCS(=O)(=O)N1CC(=O)N(c2ccc(C)c(C)c2)C(C)(C(=O)NC2CCCCC2)C1 (centres undefined)	8%	nt	nt	nt	nt	nt
O=C(c1ccc(S(=O)(=O)N2CCCC2)cc1)N(c1ccc(F)cc1)C1C=CS(=O)(=O)C1 (centres undefined)	-12%	2%	33	-2	-5%	63%
O=C(Nc1ccccc1F)Nc1cc(Cl)ccc1-n1cncn1	1%	0%	-11	-6	6%	16%
O=C(N/N=C/C=C\c1ccccc1[N+](=O)[O-])c1cccs1	-15%	17%	12	12	-1%	2.9µM*
CCC(=O)Nc1ccc(OC)cc1OC	-3%	17%	14	1	-33%	15%
CCN(CC)CCn1c2c(c(SCC(=O)Nc3cccc4ccccc34)nc1=O)CCC2	-27%	?	nt	nt	nt	?
O=C(Nc1ccc2ccccc2n1)C1CCCCC1	12%	125%	53	73*	0%	236%
CCc1cc(CNC(=O)C2CCC(=O)N(CCc3cccc(F)c3)C2)on1 (centres undefined)	-3%	3%	10	-3	2%	13µM*
O=C(Cn1nc(-c2ccccc2)c2ccccc2c1=O)Nc1ccccn1	-3%	10%	80	46*	-32%	nt
CCCCCn1c(=N)n(CC(O)COc2cccc(C)c2)c2ccccc21 (centres undefined)	1%	nt	nt	nt	nt	nt
COc1ccccc1N(C(=O)CNC(=O)c1ccco1)C(C(=O)NC1CCCCC1)c1ccncc1 (centres undefined)	2%	-3%	-13	-2	-9%	14%
CCc1ccc(S(=O)(=O)/N=C2\C=C(Nc3cccc(C(=O)O)c3)C(=O)c3ccccc32)cc1	-23%	1.7µM*	16	2	5%	-14%
CCn1c(SCC(=O)Nc2ccc(C(C)=O)cc2)nc2ccccc21	7%	63%	107*	42*	11%	nt
COc1ccc2c(c1OC)C(=O)N(c1ccc(F)cc1)C2	4%	51%	65*	36*	-6%	-26%
O=C(NCc1ccccc1Cl)C(=O)NCC1OCCN1S(=O)(=O)c1cccs1 (centres undefined)	-3%	-20%	28	21*	nt	-14%
O=S(=O)(c1ccc(N2CCN(S(=O)(=O)c3ccc4c(c3)OCCO4)CC2)nc1)N1CCCC1	-10%	13µM*	-14	-4	4%	-8%
COc1ccc(CNC(=O)c2c([S-])n(-c3ccc(C)cc3)c3cccc[n+]23)cc1	1%	?	8	13	nt	10µM*
SMILES	Sm TGR inh	Pf growth 48h	Shiga toxin inh	Cycloheximide cs	NS1 inh	Pf growth 96h
CCN(CC)C(=O)CS(=O)(=O)CC(=O)Nc1cc(OCCOC)c(Cl)cc1Cl	35µM*	-10%	9	-2	0%	?
O=C1CCN(Cc2ccccc2)CCN1[C@H](CSc1ccccc1)Cc1ccccc1	-3%	-17%	-7	-1	-4%	?
CCCc1nc2oc3cc(OC)ccc3c(=O)c2c(=O)n1CCc1ccccc1	13%	?	-5	1	0%	0%
COc1ccc(CC(=O)Nc2c(C(=O)N3CCN(c4ccccc4OC)CC3)oc3ccccc23)cc1OC	21%	?	-13	-2	-30%	-3%
O=S(=O)(c1ccc(F)c(F)c1)N1CCCc2ccccc21	-9%	18%	64*	37*	-7%	1%
COCCC(=O)NNS(=O)(=O)c1ccc(Cl)cc1	3%	-5%	10	-2	7%	14%
O=C(Cn1c(=O)nc(-c2ccccc2)c2cc(Cl)ccc21)Nc1ccc(F)c(Cl)c1	2%	nt	nt	nt	nt	nt
Cc1cccc(C(=O)NCC(=O)OCc2cc(=O)n3nc(C4CC4)sc3n2)c1	3%	nt	nt	nt	nt	nt
Cc1c(C)n(C)c2ccc(C(=O)NCCN3CCOCC3)cc12	-20%	8%	1	0	-2%	1%
CC(C)C[C@H]1CN=C(Nc2ccccc2)N1CCC(C)c1ccccc1 (some centres undefined)	-3%	?	nt	nt	nt	?
Cc1ccc(-c2nc3cc(NC(=O)C(C)C)ccc3o2)cc1C	-8%	10%	95*	83*	-35%	-24%
Fc1cccc(C2NN=C(c3ccccc3)S2)c1 (centres undefined)	4%	270%	112*	73*	17%	246%
NCCCCN	nt	nt	nt	nt	-8%	nt
Cc1ccc(CNS(=O)(=O)c2c(C)[nH]c(C)c2C(=O)N2CCCCC2)o1	45µM*	-8%	17	2	2%	13µM*
CSc1nnc(CCNC(=O)OC(C)(C)C)o1	16%	29%	54*	13	0%	-3%
COc1cccc(-c2nc(S(=O)(=O)c3ccccc3)c(N3CCCCC3)o2)c1	2%	nt	nt	nt	nt	nt
CC(C)(C)C(=O)Nc1ccccc1C(=O)Nc1cccnc1	3%	9%	15	-3	6%	46%
CCCN(CCC)S(=O)(=O)c1cccc(C(=O)N=c2sccn2C)c1	11%	?	7	-2	8%	-39%
Cc1ccccc1CS(=O)(=O)c1nnc([C@H](CC(C)C)NC(=O)OC(C)(C)C)o1	2µM*	51%	30	21	-180%	4%
O=C(NC(=S)NCCc1ccccc1)c1ccco1	-18%	22%	38	15	-64%	19%
O=C(Cn1ccc(C(F)(F)F)n1)Nc1ccc(S(=O)(=O)NCc2ccco2)cc1	45µM*	3%	7	1	7%	-5%
CN1CCN(C2=C(Cl)C(=O)N(c3ccc(Cl)c(Cl)c3)C2=O)CC1	?	2%	66	23*	-84%	63%
CCc1c(C)[nH]n(-c2nc(-c3cccc([N+](=O)[O-])c3)cs2)c1=O	-6%	-4%	23*	22*	30%	8%
Cc1onc(-c2c(F)cccc2Cl)c1C(=O)OCC(=O)NCc1ccco1	18µM*	?	-3	1	-4%	nt
Cc1ccc(-c2nnc(SCC(=O)N3CCOCC3)nc2-c2ccc(C)cc2)cc1	7%	?	-27	-4	-8%	?
CCN(CC)S(=O)(=O)c1ccc(N2CCCCS2(=O)=O)cc1	3%	nt	nt	nt	nt	nt
